The record followed here is PubChem BioAssay.

In assay [1] the test system is XIP peptide (Xip251-270) binding. The assay is described as follows: small-molecule binders of XIP peptide, primary screen, biochemical, small-molecule microarray, fluorescence 635/667 nm, 0.1 µg/mL protein (AID 1182). Particulars: fluorescent protein binding, 635 nm, higher = more signal, called active from +8 up or from −8 down.
Assay [2] concerns XIP peptide (Xip251-270). The assay is described as follows: small-molecule binders of XIP peptide, primary screen, biochemical, small-molecule microarray, fluorescence 635/667 nm, 0.5 µg/mL protein (AID 1183). The settings on record: small-molecule microarray binding, fluorescence 635 nm; higher = more signal.
Assay [3] is described as follows: Plasmodium falciparum growth inhibition, primary screen, strain 3D7, DAPI fluorescence, 100 nL (AID 1184).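 Note: parasites grown inside human red blood cells in medium with human serum.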 Particulars: P. falciparum 3D7 growth, 3 d, higher = more signal.
For assay [4], the target named is Homeobox protein Hox-A13 (Mus musculus) (UniProt Q62424). Nature of the assay: inhibitors of HoxA13-DNA binding, primary screen, biochemical, fluorescence polarization, labeled oligonucleotide (AID 1185). Particulars: 15 min, higher = more signal, called active from +8 up or from −8 down. (Polarisation of emitted light reports the rotation of a fluorescent probe.)

Assay [5] is described as follows: inhibitors of hydroxyurea-induced Chk1 phosphorylation, primary screen, imaging, HeLa, phospho-Chk1 antibody, percent positive cells (AID 1186). Particulars: hydroxyurea-induced phospho-Chk1 immunofluorescence imaging, higher = more signal.
Assay [6] is described as follows: inhibitors of hydroxyurea-induced Chk1 phosphorylation, primary screen, imaging, HeLa, phospho-Chk1 nuclear intensity (AID 1187). Particulars: hydroxyurea-induced phospho-Chk1 immunofluorescence imaging, higher = more signal.

The structures appear in SMILES notation. Active and inactive are the calls of the source. Unless noted, the rule behind the calls is not given here.

Chain of Homeobox protein Hox-A13 (Mus musculus) (Q62424 whole entry, looked up): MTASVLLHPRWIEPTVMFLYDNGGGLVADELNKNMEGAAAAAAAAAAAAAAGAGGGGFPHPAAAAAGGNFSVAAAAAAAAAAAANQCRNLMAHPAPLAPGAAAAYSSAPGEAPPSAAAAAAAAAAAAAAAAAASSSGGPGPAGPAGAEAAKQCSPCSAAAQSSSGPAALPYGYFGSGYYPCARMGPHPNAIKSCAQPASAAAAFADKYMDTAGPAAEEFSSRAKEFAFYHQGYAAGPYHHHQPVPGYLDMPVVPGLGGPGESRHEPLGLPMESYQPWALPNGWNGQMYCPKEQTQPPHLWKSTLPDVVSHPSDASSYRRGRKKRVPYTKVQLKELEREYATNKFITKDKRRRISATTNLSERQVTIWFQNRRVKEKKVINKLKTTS

Regarding `COCCCNC(=O)[C@]1(CCS(=O)(=O)c2ccccc2)N=C(c2ccc(OCCCO)cc2)O[C@@H]1c1ccccc1N=[N+]=[N-]`, the composite z-score in assay [1] was 1.26 (inactive); in assay [2], 0.731. Also, the z-score in assay [3] is -2.4; in assay [4], -3.71 (inactive); in assay [5], -0.198 (inactive); in assay [6], -0.266 (inactive).

In the case of `C=CC[C@]1(C(=O)NCCN2CCOCC2)N=C(c2ccc(OCCCO)cc2)O[C@H]1c1ccccc1CN=[N+]=[N-]`, the composite z-score in assay [1] is 0.882 (inactive); in assay [2], 0.887. Moreover, the z-score in assay [3] is -2.29; in assay [4], -4.74 (inactive); in assay [5] it was -0.005 (inactive); in assay [6], 0.23 (inactive).

As to `C=CCOC(=O)[C@H]1[C@@H]2C(=O)O[C@@H](c3ccccc3)[C@@H](c3ccccc3)N2[C@@H](c2ccc(OCCOC(=O)[C@@H]3C[C@@H]4C(=O)N[C@@H](CCCCN(C)C)C(=O)N4[C@@H]3c3ccc(O)cc3)cc2)[C@]12C(=O)Nc1ccccc12`, the composite z-score in assay [1] is 2.41 (inactive); in assay [2] it was 0.878. Moreover, the z-score is 0.0953 in assay [3], 4.03 (inactive) in assay [4], -0.768 (inactive) in assay [5] and -0.475 (inactive) in assay [6].

For the compound `CCOC(=O)C1=CC[C@@H](c2ccc(OCc3ccccc3)c(OC)c2)N(S(=O)(=O)c2ccc(C)cc2)[C@H]1c1ccc(SC)cc1`, the composite z-score in assay [1] is 0.56 (inactive); in assay [2], 0.569. For the same compound, the z-score in assay [3] is -2.05; in assay [4], 1.81 (inactive); in assay [5], -0.387 (inactive); in assay [6] it was -0.768 (inactive).

Turning to `CCOc1cc(C(O)C2C=CC3C(=O)N(c4ccccc4)C(=O)C3N2Nc2ccc(C#N)cc2)ccc1O` (stereo not drawn), the composite z-score is 0.186 (inactive) in assay [1] and 0.535 in assay [2]. The z-score in assay [3] is -0.435; in assay [4], -4.2 (inactive); in assay [5], -0.22 (inactive); in assay [6], -0.0602 (inactive).

As for `O[C@@H](Cc1ccccc1)[C@@H](/C=C/C1CC1)N(CC#Cc1ccccc1)Cc1cccc(Cl)c1`, the composite z-score in assay [1] was -0.16 (inactive); in assay [2], -0.646. Also, the z-score in assay [3] was -1.27; in assay [4], 0.493 (inactive); in assay [5], 0.0959 (inactive); in assay [6] it was 0.043 (inactive).

For the compound `NC(=O)NCC#Cc1ccc2c(c1)[C@]1(C(=O)N2)[C@H](C(=O)NC[C@H](O)c2ccccc2)[C@H]2C(=O)O[C@H](c3ccccc3)[C@H](c3ccccc3)N2[C@@H]1c1ccc(OCCO)cc1`, the composite z-score in assay [1] was 0.869 (inactive); in assay [2], 0.528. In addition, the z-score in assay [3] is -0.0803; in assay [4], -2.75 (inactive); in assay [5] it was 0.179 (inactive); in assay [6] it was 0.446 (inactive).

Regarding `COc1cc2c(cc1OC)CN(C(=O)[C@@H]1[C@H]3C(=O)O[C@H](c4ccccc4)[C@H](c4ccccc4)N3[C@H](c3ccc(OCCO)cc3)[C@@]13C(=O)Nc1ccccc13)CC2`, the composite z-score in assay [1] was 0.675 (inactive); in assay [2], 0.742. Besides, the z-score in assay [3] is -1.77; in assay [4], -8.07 (active); in assay [5] it was -0.118 (inactive); in assay [6], -0.256 (inactive).

For `N#Cc1ccc(C(O)C2C=CC3C(=O)N(c4ccccc4)C(=O)C3N2Nc2ccccc2)cc1` (stereo not drawn), the composite z-score in assay [1] was 0.294 (inactive); in assay [2] it was 0.108. Further, the z-score is -0.605 in assay [3], -1.94 (inactive) in assay [4], -0.18 (inactive) in assay [5] and -0.383 (inactive) in assay [6].

As for `NC(N)=NCCCn1cc(CNC(=O)[C@@H](N)Cc2ccccc2)nn1`, the figures for the composite z-score in assay [1] and in assay [2] were 0.196 (inactive) and -1.17, respectively. For the same compound, the z-score in assay [3] is 0.139; in assay [4] it was -1.61 (inactive); in assay [5], 0.262 (inactive); in assay [6] it was -0.174 (inactive).

As for `CCOC(=O)C1=CC[C@@H](c2cccc(Cl)c2)N(S(=O)(=O)c2ccc(C)cc2)C1`, the composite z-score in assay [1] was 1.46 (inactive); in assay [2], 0.662. The z-score in assay [3] was -0.639; in assay [4] it was -1.21 (inactive); in assay [5], -0.566 (inactive); in assay [6] it was -0.272 (inactive).

As to `O=C1NC(=O)C2C1C=CC(C(O)CCc1ccccc1)N2Nc1ccc(Cl)cc1Cl` (stereo not drawn), the composite z-score in assay [1] was 0.157 (inactive); in assay [2], 0.284. The z-score was 1.5 in assay [3], -5.96 (inactive) in assay [4], 0.738 (inactive) in assay [5] and 0.185 (inactive) in assay [6].

Consider `COC(=O)[C@@]1(Cc2ccc(OC)cc2)[C@H]2c3cc(C(=O)N(C)C)n(CCO)c3C[C@H]2CN1C(=O)c1ccccc1`, for which the composite z-score in assay [1] was -0.509 (inactive); in assay [2] it was -0.947. Also, the z-score was 0.302 in assay [3], -4.38 (inactive) in assay [4], 0.931 (inactive) in assay [5] and 0.524 (inactive) in assay [6].
